The text below walks through data of PubChem BioAssay (NCI).

This is part of a sample that, as a whole, favours compounds with a hit. Of some 83,000 tested, about 20% had one in any assay.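 Method: cells in 96-well plates; compound added at one concentration; 48 h incubation; percent growth measured; values under 10 scored active.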 A number with no mark means an inactive call. Calls of active or inactive are those of the source.

For this test, the system named is SK-MEL-5 melanoma. Description: NCI-60 one-dose screen, 48 h (100 = growth as untreated, 0 = no growth, -100 = all killed). The following applies: 10 µM. The protocol:
Growth inhibition of the SK-MEL-5 human tumor cell line is measured as a screen for anti-cancer activity. Cells are grown in 96 well plates and exposed to the test compound for 48 hours. Compounds are tested at a single concentration, which is 10^-5 M for most compounds. The reported endpoint is percent growth (GI% or GIPRCNT), where numbers from 0 - 100% represent growth inhibition, and numbers from -100% - 0 represent cell death. For example, a value of 40 represents 60% growth inhibition. A value of 0 means no net growth occurred over the course of the experiment. A value of -40 indicates 40% of cells at the beginning of the experiment died by the end of the experiment. A value of -100 means all cells are dead at the end of the experiment.
NCI-60 Human Tumor Cell Lines Screen was performed using the standard one-dose NCI protocol, which is described in more detail at https://dtp.cancer.gov/discovery_development/nci-60/default.htm.
Compounds with GIPRCNT values below 10 were considered active. Activity score was based on GIPRCNT using the following formula: […]
Score is 0 for GIPRCNT values of 100 or above, 50 for GIPRCNT values of 0, and 100 for GIPRCNT values of -100.
On to `COC(=O)[C@]12CC[C@@H](C)[C@H](C)[C@@H]1C1=CC[C@@H]3[C@@]4(C)CC(=O)[C@H](O)[C@@](C)(CO)[C@@H]4C(=O)C[C@@]3(C)[C@]1(C)CC2`, for which the growth is -80.3% (active).
The result for `O=C(O)CN1C(=O)C=CC1=O` reads 101%.
Take `CCCCC(=O)N(c1ccc(Nc2c3ccccc3nc3cc([N+](=O)[O-])ccc23)cc1)S(C)(=O)=O`: the growth was 69%.
For the compound `N#Cc1c2c([nH]c(=O)c1C(N)=O)CCCCC2`, the growth was 95.8%.
In the case of `Cc1cc(C#Cc2ccccc2)ccc1-n1c(/C=C/c2cc(O)ccc2O)nc2ccccc2c1=O`, the growth was -84.5% (active).
On to `CC(C)C[C@H](NC(=O)Cn1ccc(Nc2ccccc2)cc1=O)B(O)O`, for which the growth is 2.17% (active).
With `CC1=CC2OC34COC3CC(OC(=O)C(F)(F)F)C4(C)C2(C)CC1` (stereo not given), the growth was 97.4%.
In the case of `CCc1ccc(Nc2cc(C)nc3nc(C)nn23)cc1`, the growth was -97.8% (active).
With `CCCCn1c(=O)[nH]c(N)c(C(c2ccc(Cl)cc2)c2c(N)[nH]c(=O)n(CCCC)c2=O)c1=O`, the growth is -11.3% (active).
Take `O=C(NC1CCN(Cc2ccccc2)CC1)c1cc(-c2ccncc2)nc2ccc(Cl)cc12`: the growth was 16%.
The result for `CCCCCCCCCCCC(c1ccccc1)N(C)C` (stereo not given) reads 97%.
Consider `CCOC(=O)[C@@H]1[C@H](c2ccccc2)[C@H]([N+](=O)[O-])[C@H](c2cn(-c3ccccc3)nc2C)N1Cc1ccccc1`, for which the growth was 76.3%.
Turning to `O=NN(CCCl)C(=O)Nc1ccc(NC(=O)N(CCCl)N=O)cc1`, the growth was 97.1%.
In the case of `COc1ccc2c(c1)/C(=C/c1cc(OC)c(OC)c(OC)c1)C(=O)N2C`, the growth was -12.7% (active).
For the compound `N=C(N)c1ccc(-c2ccc(-c3ccccc3)s2)cc1F`, the growth was -97% (active).
For `COc1cc(OC)cc(-c2ccc(-c3ccc(C(=N)N)cn3)o2)c1`, the growth is -95.7% (active).
The result for `O=c1cc(CSc2nnc(-c3ccccc3)n2-c2ccc(F)cc2)c2ccc3ccccc3c2o1` reads 79%; that for `Oc1cc(O)c(Br)cc1Br`, 97.7%.
For `COc1cc(/C=C2\C(=O)Nc3cc(C)c(O)cc32)cc(OC)c1OC`, the growth was 47%.
With `CCCN(CCC)CCCNC(=O)c1cc2c(-c3ccc(OC)c(OC)c3)nn(C)c2s1`, the growth is -60.8% (active).
Take `Oc1ccc(Cn2cc3c(c2-c2ccccc2)CCc2cnoc2-3)cc1`: the growth is 89.9%.
Turning to `CCc1c(C(=O)NCc2c(O)ccc3cccc(O)c23)[nH]c(C)c1C(C)=O`, the growth is 1.58% (active).
Take `Cc1ncc([N+](=O)[O-])n1CCOc1ccc(C(=O)/C=C/c2ccc(C(F)(F)F)cc2)cc1`: the growth is 78.4%.
Take `COc1ccc(-c2nnc(COc3ccc(NC(=O)Nc4ccccc4)cc3F)o2)cc1`: the growth is 89%.
As for `O=C(CCc1ccccc1)N1CCN(C(=O)CCc2ccccc2)CC1`, the figure is 105%; as for `CCCC(C)c1ccc(OCCCCCCN2CCNCC2)cc1` (stereo not given), 53.5%.
Regarding `COc1ccc(-c2[nH]ncc2-c2cc(OC)c(OC)c(OC)c2)cc1`, the growth was -22.1% (active).
As for `COc1cc(C2c3cc4c(cc3C(O)C(CO)C2CO)OCO4)cc(OC)c1OC` (stereo not given), the figure is 11.1%.
`COc1cc(-c2nc(-c3nnc(-c4cccnc4)o3)c3ccccn23)cc(OC)c1OC`: the growth is 90.7%.
As for `N=C(N)c1ccc(-c2ccc(-c3ccccc3)s2)s1`, the figure is 14.5%; as for `CCN1CCN(c2ccc(Nc3ncnc4c3nnn4CCc3cc(OC)cc(OC)c3)cc2)CC1`, 73.5%; as for `COc1ccc2nc(/C=C/c3ccc(N(C)C)cc3)sc2c1`, 90.1%.
Regarding `O=[N+]([O-])c1ccc(Br)o1`, the growth is 96.9%.
Take `C[C@]12CC[C@H]3[C@@H](CC=C4C[C@@H](O)CC[C@@]43C)[C@@H]1CC[C@@H]2C(=O)C/C=N/O`: the growth is 92.8%.
As to `COc1cc(CSc2nc3ccc(C)cc3c(=O)n2Cc2ccccc2)cc(OC)c1OC`, the growth is 17.8%.
For the compound `OC(CNC1CCCC1)Cn1c2ccccc2c2ccccc21` (stereo not given), the growth is -61.6% (active).
For `COc1cc(-c2cc(/C=C/C(C)=O)[nH]n2)cc(OC)c1OC`, the growth was 79%.
As to `O=[N+]([O-])c1ccc(-c2nc(Cl)c3c(n2)CCCC3)o1`, the growth is 47.3%.
Consider `CNC(=O)c1cc(Oc2ccc(NC(=O)Nc3ccc(Cl)c(C(C)(C)C)c3)c(F)c2)ccn1`, for which the growth is -23.2% (active).
Turning to `COc1ccc(-c2nc3sc(-c4ccccc4)c(-c4ccccc4)n3c2/C=C/c2ccc(F)cc2)cc1`, the growth was 99.6%.
